Over roughly 16,000 sequences, “rpm ratio (pull-down/input)” has its median near 0.5; the highest 2% begin near 5.5. The sample holds the highest values, similar sequences and a random draw of the others, so the mix is not that of the screen.

This experiment has as its target T1, MBP-FoxP3dN (Mus musculus, UniProt Q99JB6 188-423).
T1 sequence: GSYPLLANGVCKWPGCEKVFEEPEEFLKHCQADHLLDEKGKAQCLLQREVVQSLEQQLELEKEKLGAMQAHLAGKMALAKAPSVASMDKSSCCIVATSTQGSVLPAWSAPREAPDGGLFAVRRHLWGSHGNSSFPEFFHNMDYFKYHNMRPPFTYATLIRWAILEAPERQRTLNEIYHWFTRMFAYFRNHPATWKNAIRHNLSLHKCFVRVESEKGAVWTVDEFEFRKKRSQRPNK
The experiment in a line: PD-seq (MBP pull-down with sequencing); 20 mM Tris-HCl pH 7.5, 100 mM NaCl, 1.5 mM MgCl2, 0.4 uM protein, 0.1 uM dsDNA library, 30 min, room temperature, amylose pull-down; high values mean tight binding. The note with it: protein: recombinant; tags: His6-MBP; chain copies: 2; dsDNA, one strand shown. The procedure, abridged: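 In Tris pH 7.5 buffer with NaCl and MgCl2, 0.4 µM His6-MBP-tagged mouse FoxP3 or FoxP1 fragment lacking the N-terminus, from E. coli, met 0.1 µM Klenow-filled double-stranded degenerate DNA library for 30 min at room temperature. Three washes on amylose resin followed capture of the complexes, then proteinase K release of DNA, PCR barcoding and Illumina sequencing. Binding is taken as pooled-replicate reads-per-million enrichment of pull-down relative to input.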
In the case of “GATGATTGTTCTCCCAGCTGATGAATTGTCAGAGTCGAGTAAACAAATTTTCCTAATCTTTCTGTTCAAGCGCCATCTAC”, the binding signal was 0.234 RPM ratio (pull-down/input).
The value for “GATGATTGTTCTCCCAGCTGATGAATTGATCAAATCGAGTAAACAAATTTTCCTAATCTTTCTGTTCAAGCGCCATCTAC” was 0.304 RPM ratio (pull-down/input).
The value for “GATGATTGTTCTCCCAGCTGATGAATTTATCGAATCGAGTAAACAAATTTTCCTAATCTTTCTGTTCAAGCGCCATCTAC” was 0.374 RPM ratio (pull-down/input); that for “GATGATTGTTCTCCCAGCTGATGAATTGGTTTGGTCGAGTAAACAAATTTTCCTAATCTTTCTGTTCAAGCGCCATCTAC” was 3.6 RPM ratio (pull-down/input).
The value for “GATGATTGTTCTCCCAGCTGATGAATTATGTATTTCGAGTAAACAAATTTTCCTAATCTTTCTGTTCAAGCGCCATCTAC” was 4.76 RPM ratio (pull-down/input).
On to “GATGATTGTTCTCCCAGCTGATGAATTCTCTGCCTCGAGTAAACAAATTTTCCTAATCTTTCTGTTCAAGCGCCATCTAC”, for which the binding signal is 0.284 RPM ratio (pull-down/input).
The value for “GATGATTGTTCTCCCAGCTGATGAATTAGTAAATTCGAGTAAACAAATTTTCCTAATCTTTCTGTTCAAGCGCCATCTAC” was 0.68 RPM ratio (pull-down/input); that for “GATGATTGTTCTCCCAGCTGATGAATTTCTGCACTCGAGTAAACAAATTTTCCTAATCTTTCTGTTCAAGCGCCATCTAC” was 0.475 RPM ratio (pull-down/input); that for “GATGATTGTTCTCCCAGCTGATGAATTTCCCGCATCGAGTAAACAAATTTTCCTAATCTTTCTGTTCAAGCGCCATCTAC” was 0.913 RPM ratio (pull-down/input).
Regarding “GATGATTGTTCTCCCAGCTGATGAATTCAATAGCTCGAGTAAACAAATTTTCCTAATCTTTCTGTTCAAGCGCCATCTAC”, the binding signal is 0.877 RPM ratio (pull-down/input).
As for “GATGATTGTTCTCCCAGCTGATGAATTCTGTATCTCGAGTAAACAAATTTTCCTAATCTTTCTGTTCAAGCGCCATCTAC”, the binding signal was 4.93 RPM ratio (pull-down/input).
The value for “GATGATTGTTCTCCCAGCTGATGAATTATACGAGTCGAGTAAACAAATTTTCCTAATCTTTCTGTTCAAGCGCCATCTAC” was 0.404 RPM ratio (pull-down/input); that for “GATGATTGTTCTCCCAGCTGATGAATTGTTATTTTCGAGTAAACAAATTTTCCTAATCTTTCTGTTCAAGCGCCATCTAC” was 4.89 RPM ratio (pull-down/input); that for “GATGATTGTTCTCCCAGCTGATGAATTTTGTTTATCGAGTAAACAAATTTTCCTAATCTTTCTGTTCAAGCGCCATCTAC” was 7.19 RPM ratio (pull-down/input).
Then “GATGATTGTTCTCCCAGCTGATGAATTTGTTGCGTCGAGTAAACAAATTTTCCTAATCTTTCTGTTCAAGCGCCATCTAC”, with 6.75 RPM ratio (pull-down/input); and “GATGATTGTTCTCCCAGCTGATGAATTGATGCAATCGAGTAAACAAATTTTCCTAATCTTTCTGTTCAAGCGCCATCTAC”, with 5.86 RPM ratio (pull-down/input).
“GATGATTGTTCTCCCAGCTGATGAATTTGTTGGTTCGAGTAAACAAATTTTCCTAATCTTTCTGTTCAAGCGCCATCTAC”: the binding signal was 7.67 RPM ratio (pull-down/input).
“GATGATTGTTCTCCCAGCTGATGAATTGCGGTCATCGAGTAAACAAATTTTCCTAATCTTTCTGTTCAAGCGCCATCTAC”: the binding signal is 1.01 RPM ratio (pull-down/input).

The record behind these values is article PMC12820563, “FoxP3 forms a head-to-head dimer in vivo and stabilizes its multimerization on adjacent microsatellites”.
